# Compounds with a hit are over-represented: about 12% of the library has one in this group of screens.
# HP1b binding inh = inhibitors of HP1-beta chromodomain binding to methylated histone tails; AlphaScreen HP1-beta / biotin-H3K9me3 peptide binding; Potency, µM (highest dose often 114 µM), for the others: at the highest dose activity change, negative = inhibition, most hits filed as inhibitors; actives 0.56% (n = 390,000); note: nearly all actives have a fitted effect of over 70% in size
#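 Compound inhibition of the preformed complex between 50 nM HP1-beta and 50 nM biotinylated H3K9me3 peptide was read by AlphaScreen. Buffer was PBS pH 7.4 with 0.01% Tween-20. Incubations ran 30 min at room temperature, with 10 ug/mL donor/acceptor beads.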
# Sfp inh = inhibitors of Bacillus subtilis Sfp phosphopantetheinyl transferase; Q9F4F7; Biochemical Sfp PPTase activity, qHTS; Potency, µM, inactives show largest response in the series, negative = inhibition, hits mostly inhibitors; actives 3.5% (n = 310,000); AID 1490;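 note: the enzyme is Sfp with the accession as filed and its product quenches rhodamine fluorescence; 0% = enzyme reaction without inhibitor and -100% = no enzyme wells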
#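 Sfp 15 nM + cpd, 15 min RT; start w/ rhodamine-CoA 5 uM, BHQ-2-YbbR 12.5 uM (final); 50 mM Hepes pH 7.6, 10 mM MgCl2, 0.01% NP-40, 0.01% BSA; read 525/598 nm at 0 and 30 min.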
# BAZ2B inh = blocks human BAZ2B | Potency, µM (series often up to 114 µM), inactives show at the top dose activity change, negative = inhibition, actives largely listed as inhibitors | actives 4.4% (n = 360,000) | AlphaScreen BAZ2B-H3K14Ac peptide displacement; note: % is set by controls: 0 for no effect and ±100 for the full control effect; nearly all actives have a fitted effect of over 60% in size
#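 BAZ2B (50 nM) with biotin-H3(5-23)K14Ac peptide (50 nM) in PBS pH 7.4, 0.01% Tween-20, preformed 30 min, then compound 30 min at room temperature; top concentration 110uM. AlphaScreen streptavidin donor/nickel chelate acceptor beads (10 ug/mL final), 20 min dark, signal read.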
# JMJD2A Tudor inh = inhibitors of human JMJD2A Tudor domain. O75164. AlphaScreen JMJD2A-Tudor / H3K4me3 peptide binding. Potency, µM (series often up to 114 µM), for inactives: top-dose activity change, negative = inhibition, usual class: inhibitors. actives 4.4% (n = 390,000). AID 504339; note: % is set by controls: 0 for no effect and ±100 for the full control effect; nearly all actives have a fitted effect of over 50% in size
# G9a inh = inhibitors of human histone lysine methyltransferase G9a. actives 8.8% (n = 350,000). Q96KQ7. Potency, µM (titrated, usually from 102 µM), for the others: top-dose activity, negative = inhibition, usual class: inhibitors. G9a H3K9 monomethylation, AlphaScreen, 2 h. AID 504332; note: % is set by controls: 0 for no effect and ±100 for the full control effect; nearly all actives have a fitted effect of over 75% in size
#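 Chemiluminescent proximity detection of H3K9 monomethylation, read after 10 min bead incubation in the dark. Reaction: 20 nM G9a, 500 nM biotin-H3K9 peptide, 20 uM SAM cofactor, 2 h, room temperature, following 15 min enzyme-compound preincubation.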
# The depositor's hits bear a star; ? = inconclusive; . = not tested or not shown; [ ] = dose if it differs, or a comment. Calls come from the whole dose curve; as a rule, active = well fitted curve in the direction sought with a large enough effect; inconclusive = small, poorly fitted or top-dose-only effect, or another doubt; inactive = no such curve, though single readings can be large; an effect the other way counts as inactive or inconclusive. Potency is the fitted concentration of half-maximal effect.
SMILES,HP1b binding inh,Sfp inh,BAZ2B inh,JMJD2A Tudor inh,G9a inh
CN(Cc1ccco1)c1nc(-c2cccnc2)nc2ccccc12,.,-10.1%,.,.,-1.2%[0.501 µM]
COc1cc2c(O)c3c(c(-c4ccc5c(c4)OCO5)c2cc1OC)C(=O)OC3,13.3%,-27.6%,-7.3%,-19.9%,.
O=C(Nc1ccccc1)Nc1nnc(/C=C/c2ccccc2Cl)s1,22.3%,15.8%,2.4%,-4.7%,0.7%
COc1ccc(CCNC(=O)C2CCN(C(=O)c3ccc(F)cc3)CC2)cc1,34.2%,-2.2%,6.7%,-11.9%,.
CCOC(=O)CN(C)Cc1cn(C)nc1-c1ccc(Oc2ccccc2)cc1,27.5%,3.6%,-22.1%,-20.7%,?
O=C(NCCc1ccc(Cl)cc1)c1ccc(CS(=O)Cc2ccc(Cl)cc2)o1 (centres undefined),40.0%,7.0%,-38.1%,-16.5%,-13.7%
COc1ccc2[nH]c(S(=O)Cc3ncc(C)c(OC)c3C)nc2c1 (centres undefined),.,-24.2%,-28.5%,50.1µM*,15.8µM*
C#CCOCCOCCOCCNc1nc(N2CCN(C(=O)CCCCCCCCCCNC(=O)[C@@H](CCC(=O)O)n3cc(CCCCCN)nn3)CC2)nc(N2CCN(C(=O)CCCCCCCCCCNC(=O)[C@H]([C@@H](C)CC)n3cc(CCCCCN)nn3)CC2)n1,0.5%,.,56.2µM*,?,11.3%[2.33 µM]
CCOC(=O)C1=C(CN2CCN(C)CC2)NC(=O)NC1c1ccc(F)cc1 (centres undefined),22.3%,.,6.5%,9.9%,4.1%[59 µM]
O=C(c1cc([N+](=O)[O-])ccc1N1CCOCC1)N1CCCCC1,12.2%,-2.5%,7.6%,-9.2%,-5.2%[59 µM]
CC(=O)N1CCC2(CC1)OC(=O)C(C)=C2C(=O)NCc1ccccc1Cl,25.6%,.,-1.2%,4.6%,7.8%[59 µM]
CCN(CC)CCCN1C(=O)C(=O)/C(=C(/O)c2ccc(OC)c(Cl)c2)C1c1ccco1 (centres undefined),.,?,2.9%,.,44.7µM*
O=C(CNC(=O)N1CC(=O)Nc2ccccc21)NCc1ccc(Cl)cc1,17.8%,5.6%,79.4µM*,-17.9%,.
O=C(c1ccc(S(=O)(=O)NCC2CCCO2)cc1)N1CCN(c2ccccc2)CC1 (centres undefined),20.5%,27.7%,-5.2%,-15.3%,5.6%[12.7 µM]
CC(C)N=c1scc(-c2cccs2)n1/N=C/c1ccc(O)c(O)c1O,25.1µM*,11.2µM*,31.6µM*,22.4µM*,3.98µM*
CCC(=O)OCOc1ccc(/C=C2/CCC(CN(C)C)C2=O)cc1 (centres undefined),?,.,.,89.1µM*,.
CCOc1cc2c3c(c1)C(C)CC(C)(C)N3C(=O)C2=O (centres undefined),?,3.2%,-10.4%,-30.4%,-47.9%[59 µM]
CNc1oc(Cc2ccccc2)nc1S(=O)(=O)c1ccccc1,?,50.1µM*,4.1%,3.16µM*,?
COc1ccc(C(=O)N2CC(=O)Nc3ccc(Br)cc3C2c2ccc(F)cc2)cc1OC (centres undefined),7.2%,.,?,-30.0%,-12.4%[59 µM]
CC(C)(C)c1ccc(C2(C)NC(=O)N(CC(=O)Nc3ccc4c(c3)OCO4)C2=O)cc1 (centres undefined),-11.0%,17.2%,-36.3%,?,-8.0%
CCn1c(CNC(=O)COc2c(C)cccc2C)nnc1SCC(=O)Nc1nccs1,49.6%,17.0%,6.5%,-11.2%,0.8%[59 µM]
COc1cc(C(=O)ON=C2C(C)=CC(=O)C=C2C)cc(OC)c1OC,20.8%,0.4%,?,-11.9%,31.6µM*
Cc1[nH]nc2c1C(c1ccc(-c3ccc(Cl)cc3)o1)C(C#N)=C(N)O2 (centres undefined),-25.9%,-18.4%,39.8µM*,?,79.4µM*
O=C(O)CCNc1cc2ccccc2cc1C(=O)O,-21.0%,?,.,39.8µM*,?
Cc1c(-c2ccc(Cl)cc2)oc(=O)c2c(N)n(-c3ccccc3)nc12,4.8%,-10.2%,50.1µM*,-34.0%,-7.6%[59 µM]
SMILES,HP1b binding inh,Sfp inh,BAZ2B inh,JMJD2A Tudor inh,G9a inh
COc1ccccc1CNc1ncncc1-c1ccc(N(C)C)cc1,.,-5.7%,.,.,.
CCOc1ccccc1CN(CCc1ccc2c(c1)OCO2)Cc1ccccn1,?,?,35.5µM*,3.16µM*,5.01µM*
COc1ccc(-c2nnc3n2N=C(c2ccccc2OC)CS3)cc1OC,.,-12.2%,.,-17.2%,.
Cc1ccc(S(=O)(=O)Oc2ccc(/C=C3\C(=N)N4N=C(S(C)(=O)=O)SC4=NC3=O)cc2)cc1,-9.1%[57 µM],-18.9%,50.1µM*,35.5µM*,12.6µM*
O=C(COC(=O)C1(c2ccc(F)cc2)CCCC1)N1CCc2ccccc21,46.6%,27.9%,27.8%,17.9%,67.9%[59 µM]
CCOc1ccc(/C=C2\CCC(C3CCCC3)C2=O)cc1 (centres undefined),23.8%,2.8%,3.3%,5.5%,-5.6%
